RecA intein inh: blocks M. tuberculosis RecA intein splicing; P9WHJ3; cell-free RecA intein splicing, fluorescence; inhibition, % (no concentration beside the values); 290,000 compounds, 0.75% hits; in the data active = inhibition above about 30%; inconclusive = no clear call, values can overlap the other calls;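 note: 0% = vehicle wells and 100% = reference inhibitor control wells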
Mtb bLac sens: beta-lactam sensitization of Mtb H37Rv | inhibition, % at 25 µM | M. tuberculosis H37Rv growth with meropenem, percent inhibition | 330,000 compounds, 0.27% hits | AID 434955;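 note: growth measured after seven days incubation then overnight dye step; 0% = bacteria only wells and 100% = bacteria with antibiotic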
SSB-PriA inh: blocks PriA binding to SSB C-terminal tail; inhibition, % at 33 µM; AID 1272365; AlphaScreen SSBct-PriA binding, biotinylated peptide; 430,000 compounds, 0.6% hits; in the data active = inhibition mostly above about 37%, no sharp cut-off; inactive = mostly below about 20%;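 note: plate controls were negative control peptide for no effect and reference peptide for full effect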
Rv3671c inh: Rv3671c (M. tuberculosis) protease inhibition; P9WHR9; inhibition, % at 5.96 µM; 320,000 compounds, 0.048% hits; in the data active = inhibition above about 38%;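 note: extracellular domain of Rv3671c used as enzyme; 0% = enzyme with DMSO and 100% = no enzyme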
Target sequence (P9WHR9 whole entry, looked up, the tested form may be a part): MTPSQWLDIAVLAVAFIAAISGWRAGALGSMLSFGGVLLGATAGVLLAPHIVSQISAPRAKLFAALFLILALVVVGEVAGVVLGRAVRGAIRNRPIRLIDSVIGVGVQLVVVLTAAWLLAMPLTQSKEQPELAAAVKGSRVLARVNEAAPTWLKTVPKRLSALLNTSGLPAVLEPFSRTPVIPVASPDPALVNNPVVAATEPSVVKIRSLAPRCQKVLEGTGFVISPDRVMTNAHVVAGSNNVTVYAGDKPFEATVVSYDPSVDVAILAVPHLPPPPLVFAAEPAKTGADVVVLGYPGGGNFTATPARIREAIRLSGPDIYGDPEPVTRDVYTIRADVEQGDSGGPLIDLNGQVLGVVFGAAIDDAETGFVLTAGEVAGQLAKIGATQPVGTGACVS
UGM FP inh: blocks M. tuberculosis UGM enzyme; purified UGM, fluorescence polarization probe displacement; inhibition, % at 10 µM; P9WIQ1; AID 504406; 320,000 compounds, 0.06% hits; in the data active = inhibition above about 10%, passing the limit was not always enough; inconclusive = no clear call, values can overlap the other calls
GFP chromo cs: counter-screen: blocks GFP chromophore formation; shares compounds with RecA intein inh; cell-free GFP chromophore formation, fluorescence; EC50, µM; 2,100 compounds, 83% hits
An asterisk follows results filed as active; ? = inconclusive; . = not tested or not shown. In the library only some 1.1% were active in any assay of this set; here they are far more common. Unless noted, the rule behind the calls is not given here.

SMILES	RecA intein inh	Mtb bLac sens	SSB-PriA inh	Rv3671c inh	UGM FP inh	GFP chromo cs
CCCc1[nH][nH]c(=O)c1C(c1ccccc1)C(C#N)C#N (stereo unspecified)	62.4*	-3.5	-8.4	8.9	2.5	19.8*
CCn1nc(/C=C/c2ccccc2)nc2c(=O)n(C)c(=O)nc1-2	78.6*	.	3.0	.	.	0.309*
CCc1nnc(N/N=C/c2cc(Br)c(O)cc2O)n1N	40.3*	3.0	.	-60.2	1.8	32.4*
C/C(CC(=O)Nc1cc(Cl)ccc1Cl)=N\NC(=O)COc1cccc(C)c1	5.1	5.8	.	-19.1	0.2	.
COc1ncccc1C(=O)Nc1nnc(-c2ccsc2)o1	.	.	8.0	.	.	.
Cc1ccc(Nc2cc(C)nn2-c2nc(C)cc(=O)[nH]2)cc1	39.3*	92.3	31.8	0.1	3.0	>38
O=C(NN=Cc1ccc(Cl)c([N+](=O)[O-])c1)C1CC1	.	.	2.3	.	.	.
CN(C)CCN(C(=O)c1ccc2ccccc2c1)c1nc2ccc(Br)cc2s1	0.7	-1.5	3.5	5.9	-1.2	.
CCOC(=O)c1[nH]c(=O)c2ccccc2c1O	56.0*	1.6	-8.8	-18.3	-1.6	26.4*
O=C(C1CC1)N1CCc2ccc(NS(=O)(=O)c3ccc(F)cc3)cc2C1	.	.	-2.0	.	.	.
COc1ccccc1-c1nnc(SCC(=O)N2CCCc3ccccc32)o1	.	.	-1.0	.	.	.
C/C(CC(=O)Nc1ccccn1)=N\NC(=O)c1cccc(C)c1	40.6*	2.4	.	10.2	0.1	36.6*
C#CCn1c(=NC(=O)c2ccc([N+](=O)[O-])s2)sc2cc(S(N)(=O)=O)ccc21	.	.	-9.0	.	.	.
CCCC(=O)OCCNc1cc(SCCC(=O)OC)c2nonc2c1[N+](=O)[O-]	38.7*	99.2	7.8	-9.0	0.7	17.8*
N#Cc1cc2c(nc1SCC(=O)O)CCC2	.	.	-2.0	.	.	.
Cc1ccc2c(c1)C(c1ccncc1)=NNC(c1ccccc1)=N2	7.1	1.2	-15.4	-0.4	0.5	.
CCOC(=O)c1c(C)oc2c1c(C=NCCC(=O)O)c(O)c1ccccc12	33.6*	1.1	16.8	-19.6	-1.4	33.8*
CCOc1cc(CNc2ccc3cn[nH]c3c2)ccc1OC	77.1*	82.0	-7.1	-17.7	-1.2	11.8*
O=c1c([N+](=O)[O-])c(NCCCn2ccnc2)c2ccccc2n1-c1ccccc1	.	.	11.0	.	.	.
COC(=O)c1ccc(-c2ccc(C(c3c(C)[nH][nH]c3=O)c3c(C)[nH][nH]c3=O)o2)cc1	94.7*	4.7	0.6	-18.3	-2.0	0.645*
COc1cc(C(c2c(C)[nH][nH]c2=O)c2c(C)[nH][nH]c2=O)ccc1OC(=O)c1cccc([N+](=O)[O-])c1	.	2.7	-4.3	-7.0	-1.8	.
CN(C)c1nccc2c1CCCN2	.	.	-9.0	.	.	.
Cn1c(=NC(=O)c2cccc(C(F)(F)F)c2)sc2cc(S(C)(=O)=O)ccc21	.	.	2.0	.	.	.
COc1ccc(CNc2ccc3cn[nH]c3c2)c(OC)c1OC	45.6*	15.2	46.0	-17.5	-0.1	1.22*
CCOC1=C/C(=C/c2c(N)n3nc(-c4ccccc4)sc3nc2=O)C=CC1=O	2.9	.	.	.	.	.
SMILES	RecA intein inh	Mtb bLac sens	SSB-PriA inh	Rv3671c inh	UGM FP inh	GFP chromo cs
CCCCCCCN(C(=O)CCl)c1ccccc1C	56.1*	.	-13.6	12.9	-1.1	17.6*
COc1ccc(-c2cc(C(F)(F)F)nc(S(C)(=O)=O)n2)cc1	71.8*	96.3	-3.0	-8.5	-0.7	13.9*
CC(CC(=O)Nc1cc(C)ccn1)=NNC(=O)c1ccc(C(C)(C)C)cc1	.	.	-1.4	.	.	.
CCN1CCN(c2oc(COc3ccc(C)cc3)nc2C#N)CC1	.	.	50.5	.	.	.
CCCc1ccc(/C=C2\C(=O)c3ccccc3C(O)=C2C(=O)OCC)cc1	36.2*	.	.	-28.3	-2.1	10.2*
CCCc1[nH][nH]c(=O)c1C(c1ccc(Cl)cc1)C(C#N)C#N (stereo unspecified)	69.9*	5.6	11.8	-8.7	-1.4	17.7*
O=C(O)CC1S/C(=N/N=C/c2ccc(-c3ccccc3[N+](=O)[O-])o2)NC1=O (stereo unspecified)	42.7*	2.5	.	-67.7	-3.4	17.4*
CC(=O)Nc1ccc(SCC(=O)Nc2nnc(C)s2)nn1	.	.	7.0	.	.	.

High-throughput results as filed in PubChem.
